± gives the standard deviation of the averaged measurements.
What was measured:
[1] = system: Escherichia coli Nissle 1917; assay: area under OmniLog respiration curve over 48 h (OmniLog units x h); higher = more growth / nutrient utilisation; extreme values may be limits of the assay; details: incubation: 48 h, 37 °C
[2] = system: Escherichia coli Nissle 1917; assay: DuctApe activity index of respiration/growth curve (0 no growth to 9 maximum) (index 0-9); higher = more growth / nutrient utilisation, active = 3 or more; extreme values may be limits of the assay; details: incubation: 48 h, 37 °C
[3] = nutrient role: C-Source, carboxylic acid
[4] = nutrient role: N-Source, inorganic
[5] = nutrient role: sole phosphorus source (pyruvate carbon)
[6] = nutrient role: sole sulfur source (pyruvate carbon)
[7] = nutrient role: sole nitrogen source (pyruvate carbon)
[8] = nutrient role: C-Source, carbohydrate
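For DuctApe activity index of respiration/growth curve (0 no growth to 9 maximum) in this document: biolog PM4 phosphorus and sulfur plates, tetrazolium violet dye reduction read in the OmniLog every 15 min, kinetic curves scored by DuctApe, each plate run in triplicate.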

For O=C(O)CC(Br)C(=O)O (configuration not stated) [Bromosuccinic acid], which “area under OmniLog respiration curve” value [1, 3] is on record?
Its value is 7400 ± 380.

What about the DuctApe activity index [2, 3] of the same compound?
Its DuctApe activity index is 8 (active).

O=[N+]([O-])O [Nitrate] was tested. Which “area under OmniLog respiration curve” value [1, 4] did it give?
The value was 4.72.

And the DuctApe activity index [2, 4]?
The DuctApe activity index was 0 (inactive).

OP(O)(O)=S [Thiophosphate] was tested. Which “area under OmniLog respiration curve” value [1, 5] did it give?
The value was 9350 ± 660.

And the “area under OmniLog respiration curve” value [1, 6]?
Its value is 6760 ± 260.

What about the DuctApe activity index [2, 5] of the same compound?
The DuctApe activity index was 8.67 (active).

What about the DuctApe activity index [2, 6] of the same compound?
The DuctApe activity index was 7 (active).

With NCCc1ccccc1 [b-Phenylethylamine] as the compound, how does the “area under OmniLog respiration curve” value [1, 7] read?
Its value is 11.4 ± 12.

And the DuctApe activity index [2, 7]?
Its DuctApe activity index is 0 (inactive).

For CN(CC(=O)O)C(=N)NP(=O)(O)O [Phosphocreatine], which “area under OmniLog respiration curve” value [1, 5] is on record?
The value was 8760 ± 510.

And the DuctApe activity index [2, 5]?
The DuctApe activity index was 8.67 (active).

Which “area under OmniLog respiration curve” value ([1]; nutrient role: C-Source, amine) does the source give for NCCc1ccc(O)cc1 [Tyramine] here?
Its value is 33 ± 46.

And the “area under OmniLog respiration curve” value [1, 7]?
The value was 35.9 ± 54.

And the DuctApe activity index ([2]; nutrient role: C-Source, amine)?
Its DuctApe activity index is 0 (inactive).

What about the DuctApe activity index [2, 7] of the same compound?
The DuctApe activity index was 0 (inactive).

NCC(O)c1ccc(O)cc1 (racemic) [D,L-Octopamine] was tested. Which “area under OmniLog respiration curve” value ([1]; nutrient role: C-Source, amine) did it give?
Its value is 6.75 ± 3.5.

And the DuctApe activity index ([2]; nutrient role: C-Source, amine)?
The DuctApe activity index was 0 (inactive).

With O=C1NC(=O)C(=O)C(=O)N1 [Alloxan] as the compound, how does the “area under OmniLog respiration curve” value [1, 7] read?
Its value is 402 ± 390.

What about the DuctApe activity index [2, 7] of the same compound?
Its DuctApe activity index is 1.67 (inactive).

How did the “area under OmniLog respiration curve” value [1, 5] turn out when O=PO [Hypophosphite] was run?
The value was 2600 ± 590.

What about the DuctApe activity index [2, 5] of the same compound?
Its DuctApe activity index is 4 (active).

With NCCP(=O)(O)O [2-Aminoethyl Phosphonic acid] as the compound, how does the “area under OmniLog respiration curve” value [1, 5] read?
The value was 8180 ± 390.

What about the DuctApe activity index [2, 5] of the same compound?
Its DuctApe activity index is 8 (active).

With OP(O)(=S)S [Dithiophosphate] as the compound, how does the “area under OmniLog respiration curve” value [1, 5] read?
The value was 9000 ± 660.

What about the “area under OmniLog respiration curve” value [1, 6] of the same compound?
The value was 7150 ± 210.

And the DuctApe activity index [2, 5]?
The DuctApe activity index was 8.67 (active).

What about the DuctApe activity index [2, 6] of the same compound?
Its DuctApe activity index is 7.67 (active).

What does the source list for O=C(O)CCCO [g-Hydroxybutyric acid]?
area under OmniLog respiration curve [1, 3]: 5800 ± 210; DuctApe activity index [2, 3]: 7 (active)

Which “area under OmniLog respiration curve” value [1, 6] does the source give for CCSCCC(N)C(=O)O (racemic) [DL-Ethionine] here?
Its value is 286 ± 250.

What about the DuctApe activity index [2, 6] of the same compound?
Its DuctApe activity index is 0 (inactive).

CCN [Ethylamine] was tested. Which “area under OmniLog respiration curve” value [1, 7] did it give?
Its value is 8.5 ± 6.5.

And the DuctApe activity index [2, 7]?
The DuctApe activity index was 0 (inactive).

Which results are given for NCCc1ccccc1 [Phenylethylamine]?
area under OmniLog respiration curve ([1]; nutrient role: C-Source, amine): 5.51 ± 1.4; DuctApe activity index ([2]; nutrient role: C-Source, amine): 0 (inactive)

Which “area under OmniLog respiration curve” value [1, 8] does the source give for N#C[C@H](O[C@@H]1O[C@H](CO[C@@H]2O[C@H](CO)[C@@H](O)[C@H](O)[C@H]2O)[C@@H](O)[C@H](O)[C@H]1O)c1ccccc1 [Amygdalin] here?
The value was 4.97 ± 0.43.

What about the DuctApe activity index [2, 8] of the same compound?
Its DuctApe activity index is 0 (inactive).

Which results are given for CN [Methylamine]?
area under OmniLog respiration curve [1, 7]: 61 ± 97; DuctApe activity index [2, 7]: 0 (inactive)

Which “area under OmniLog respiration curve” value [1, 5] does the source give for CCOP(=O)(OCC)OCC [Triethyl Phosphate] here?
The value was 4.72.

What about the DuctApe activity index [2, 5] of the same compound?
The DuctApe activity index was 0 (inactive).

Reference: the supplement of paper PMC9801561
